Experimental data as given in PubChem BioAssay (NCI).
About 79,000 compounds went through this panel and 15% of them were active in at least one assay; those are over-represented in the sample as a whole. Unmarked numbers belong to inactive results. Calls of active or inactive are those of the source. No stated cut-off is given here; in the data, active means growth inhibition above about 70%; inactive means the rest.

Legend:
[1] = NCI Yeast Anticancer Drug Screen. Data for the rad50 strain (AID 155);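 further: 0% = growth of vehicle-only cultures of the same strain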; details: S. cerevisiae rad50 strain growth inhibition, hits give high values
In short: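 Compounds were tested on a yeast strain with an engineered DNA damage repair alteration; the reported value is growth inhibition normalised to vehicle treatment.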

[2] = NCI Yeast Anticancer Drug Screen. Data for the mec2-1 strain (AID 157); details: S. cerevisiae mec2-1 strain, hits give high values
In short: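 mec2-1 yeast strain, carrying an alteration in DNA damage repair or cell cycle control, was exposed to compounds; growth inhibition was measured relative to vehicle-treated controls.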

[3] = NCI Yeast Anticancer Drug Screen. Data for the sgs1 mgt1 strain (AID 161);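 further: 0% = growth of cultures given vehicle only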; details: S. cerevisiae sgs1 mgt1 strain, hits give high values
In short: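 Compounds are added to genetically altered yeast, and growth is compared with cultures given vehicle alone to give percent inhibition.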

[4] = NCI Yeast Anticancer Drug Screen. Data for the cln2 rad14 strain (AID 165);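 further: 0% = growth equal to vehicle treated cultures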; details: S. cerevisiae cln2 rad14 strain, hits give high values
In short: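 Yeast carrying cln2 and rad14 alterations (cell cycle control and DNA damage repair) were exposed to compounds. Growth inhibition was measured against vehicle-treated controls.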

[5] = NCI Yeast Anticancer Drug Screen. Data for the bub3 strain (AID 167); details: S. cerevisiae bub3 mutant strain, hits give high values
In short: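 Growth of a checkpoint-deficient yeast mutant is measured after compound exposure. Values represent inhibition relative to vehicle.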

[6] = NCI Yeast Anticancer Drug Screen. Data for the mlh1 rad18 strain (AID 175); details: S. cerevisiae mlh1 rad18 strain growth inhibition, hits give high values
In short: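 Growth inhibition of the yeast strain was measured after compound exposure and expressed relative to vehicle-treated controls. The strain carries defined defects in DNA damage repair.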

[7] = at 5.0 µM (retest, dose inferred, filed as 0.5)
[8] = at 50.0 µM (retest, dose inferred, filed as 5.0)

Compound | growth inhibition [1, 7] | growth inhibition [1, 8] | growth inhibition ([1]; at 50.0 µM) | growth inhibition [2, 7] | growth inhibition [2, 8] | growth inhibition ([2]; at 50.0 µM) | growth inhibition [3, 7] | growth inhibition [3, 8] | growth inhibition ([3]; at 50.0 µM) | growth inhibition [4, 7] | growth inhibition [4, 8] | growth inhibition ([4]; at 50.0 µM) | growth inhibition [5, 7] | growth inhibition [5, 8] | growth inhibition ([5]; at 50.0 µM) | growth inhibition [6, 7] | growth inhibition [6, 8] | growth inhibition ([6]; at 50.0 µM)
CC(SC1=CC(=O)c2c(Cl)ccc(O)c2C1=O)C(=O)O (configuration not stated) | 10% | 13% | 5.7% | 2% | 16% | 1.25% | 22% | 30% | -25.1% | -9% | 7% | -47.5% | 0% | 17% | 6% | 3% | 26% | 8.35%
COc1cc(/C=C2\S/C(=N/Nc3nc(-c4ccc(Br)cc4)cs3)NC2=O)cc(OC)c1OC | -2% | 67% | 84.8% (active) | -23% | 74% (active) | 76.2% (active) | -9% | 86% (active) | 97.8% (active) | -6% | 71% (active) | 80.2% (active) | 31% | 97% (active) | 95.3% (active) | 2% | 75% (active) | 91.5% (active)
O=C(C(=O)n1ncc(Cl)c(Cl)c1=O)n1ncc(Cl)c(Cl)c1=O | 5% | 7% | 18.6% | -5% | 10% | 70.9% (active) | 5% | 8% | 44.9% | -6% | -15% | 13.8% | -2% | -1% | 36.9% | 0% | 3% | 65.9%
CC(SC1=CC(=O)c2c(O)ccc(O)c2C1=O)C(=O)O (configuration not stated) | 9% | -19% | 22.6% | -4% | -2% | 11.8% | 19% | 5% | 19.9% | -5% | -6% | -27.6% | -6% | -5% | 4% | -5% | -6% | 25.1%
